Data as given in the supplement of paper PMC7411054.
Where a name gives a salt, the structure may show the parent alone.

system: WPMY1-TUBA1B-RELA; experiment: lowest phenotypically active concentration; higher = less potent; details: treatment time: 24 h
Procedure, shortened: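 Fifteen reporter lines derived from A549, HepG2 and WPMY1 cells by gene editing, carrying BFP for segmentation plus GFP and RFP/FusionRed markers, were exposed to 0.3, 1, 3 or 9 µM for 24 h in four wells each and imaged live. Live-cell features from each well were normalised to solvent control wells. A well set counted as deviating when ≥3 of 4 wells lay beyond the 95th percentile of control Euclidean distances, and as reproducible when the median replicate Pearson correlation exceeded the 95th percentile of non-replicates. Phenotypic activity was assigned only when both criteria were met.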

| Compound | lowest phenotypically active concentration |
| --- | --- |
| Nc1nc(Cl)nc2c1ncn2[C@@H]1O[C@H](CO)[C@@H](O)[C@@H]1F [clofarabine] | ≤ 0.3 µM |
| Cc1nc(Nc2ncc(C(=O)Nc3c(C)cccc3Cl)s2)cc(N2CCN(CCO)CC2)n1 [dasatinib] | ≤ 0.3 µM |
| O=C(NCc1cccc(O)c1)Nc1nc(-c2ccncc2)cs1 [RKI 1447 dihydrochloride] | ≤ 0.3 µM |
| CC(C)n1nc(-c2cc3cc(O)ccc3[nH]2)c2c(N)ncnc21 | 3 µM |
| COc1ccc(-c2ccc3ncc4c(c3c2)n(-c2ccc(N3CCNCC3)c(C(F)(F)F)c2)c(=O)n4C)cn1 | ≤ 0.3 µM |
| CC(C)(C)c1cnc(CSc2cnc(NC(=O)C3CCNCC3)s2)o1 | ≤ 0.3 µM |
| O=C(O)c1ccc(Nc2ncc3c(n2)-c2ccc(Cl)cc2C(c2c(F)cccc2F)=NC3)cc1 | ≤ 0.3 µM |
| COc1ccc(S(=O)(=O)N(C(C)=O)c2ccccc2/C=C/c2cc[n+]([O-])cc2)cc1 | 1 µM |
| CC(C)(C)Nc1nc(Nc2ccc(C(N)=O)cc2)cc(N)c1C#N | 9 µM |
| Nc1cccc(-c2cc3c(Oc4cccc(O)c4)ncnc3[nH]2)c1 | 9 µM |
| c1ccc2c(c1)Cc1c(Nc3ccc4c(c3)OCCO4)n[nH]c1-2 | 3 µM |
| Cc1c(NC(=O)OC[C@@H]2COCCN2)cn2ncnc(Nc3ccc4c(cnn4Cc4cccc(F)c4)c3)c12 | 3 µM |
| CCC(=O)N1CCN(c2ccc(-n3c(=O)ccc4cnc5ccc(-c6cnc7ccccc7c6)cc5c43)cc2C(F)(F)F)CC1 [Torin 1] | ≤ 0.3 µM |
| COc1c(Nc2cc(C)[nH]n2)nc(Sc2ccc(S(=O)(=O)Cc3cccc([N+](=O)[O-])c3F)cc2F)nc1N1CCOCC1 [Centrinone] | 3 µM |
| COc1cc2c(NC3CCN(C(C)C)CC3)nc(N3CCC(F)(F)CC3)nc2cc1OCCCN1CCCC1 | 1 µM |
| CC(=O)c1c(C)c2cnc(Nc3ccc(N4CCNCC4)cn3)nc2n(C2CCCC2)c1=O | 9 µM |
| CN1c2ccccc2C(=O)N2CCc3c([nH]c4ccccc34)[C@H]21 [Evodiamine] | 1 µM |
| CO[C@H]1C=CC=C(C)C(=O)NC2=CC(=O)C(NCCN(C)C)=C(C[C@@H](C)C[C@H](OC)[C@H](O)[C@@H](C)C=C(C)[C@@H]1OC(N)=O)C2=O [17-DMAG hydrochloride] | ≤ 0.3 µM |
| Cc1noc(C)c1-c1cc(O)cc(C(O)c2ccccc2)c1 (centres undefined) | 3 µM |
| O=C(Nc1ccc(-c2ccnc(Nc3ccc(N4CCOCC4)cc3)n2)cc1)[C@@H]1CCCN1 | 3 µM |

| Compound | lowest phenotypically active concentration |
| --- | --- |
| NC1(C(=O)N[C@@H](CCO)c2ccc(Cl)cc2)CCN(c2ncnc3[nH]ccc23)CC1 | 1 µM |
| NC(=O)Nc1cc(-c2cccc(F)c2)sc1C(=O)N[C@H]1CCCNC1 [AZD 7762 hydrochloride] | ≤ 0.3 µM |
| COc1cc2nc(-c3cc(F)ccc3O)nc(N[C@@H]3CNC[C@H]3C(C)(C)O)c2cc1OC | 1 µM |
| Cc1c[nH]c2nccc(Oc3c(F)cc(Nc4cc(Cl)nc(N)n4)cc3F)c12 | ≤ 0.3 µM |
| C[C@H]1[C@H]2CC[C@H]3[C@@H]4CC=C5C[C@@H](N(C)C)CC[C@]5(C)[C@H]4CC[C@]23CN1C [Conessine] | 9 µM |
| CON(C)C(=O)N1N=C(c2cc(F)ccc2F)S[C@@]1(CCCN)c1ccccc1 [ARRY 520 trifluoroacetate] | ≤ 0.3 µM |
| CC[C@H](CO)Nc1nc(NCc2ccc(-c3ccccn3)cc2)c2ncn(C(C)C)c2n1 | ≤ 0.3 µM |
| Oc1cccc(-c2nc(N3CCOCC3)c3oc4ncccc4c3n2)c1 [PI 103 hydrochloride] | ≤ 0.3 µM |
| COc1cc(/C=C/c2ccc(OC)cc2OC)cc(OC)c1 | 1 µM |
| COc1cc2c(cc1-c1c(C)noc1C)ncc1[nH]c(=O)n([C@H](C)c3ccccn3)c12 [I-BET 151 dihydrochloride] | 3 µM |
| COc1cccc(-c2cc(F)ccc2[C@H]2Cc3nc(N)nc(C)c3C(=O)N2)n1 | ≤ 0.3 µM |
| COc1cc(C(=O)NC2CCN(C)CC2)c(F)cc1Nc1ncc2c(n1)N(C1CCCC1)CC(F)(F)C(=O)N2C [TAK 960 hydrochloride] | ≤ 0.3 µM |
| CC[C@]1(O)C[C@@H]2CN(CCc3c([nH]c4ccccc34)[C@@](C(=O)OC)(c3cc4c(cc3OC)N(C=O)[C@H]3[C@@](O)(C(=O)OC)[C@H](OC(C)=O)[C@]5(CC)C=CCN6CC[C@]43[C@@H]65)C2)C1 [vincristine] | ≤ 0.3 µM |
| OC[C@H]1O[C@@H](n2cnc3c(NCc4ccco4)ncnc32)[C@H](O)[C@@H]1O [Kinetin riboside] | 3 µM |
| N#Cc1c(C2CCNCC2)cc(-c2c(O)cccc2OCC2CC2)nc1N | 9 µM |
| C=CC(=O)Nc1cccc(Nc2nc(Nc3ccc(OCCOC)cc3)ncc2F)c1 | 3 µM |
| COc1cc(N2CCC(N3CCN(C)CC3)CC2)ccc1Nc1ncnc(Nc2ccccc2S(=O)(=O)C(C)C)n1 | 9 µM |
| Fc1ccccc1CNCc1ccc(-c2ccnc3[nH]ccc23)cc1 [OXA 06 dihydrochloride] | 1 µM |
| C[C@H]1COCCN1c1cc(C2(S(=O)(=O)C3CC3)CC2)nc(-c2ccc(NC(=S)NCCO)cc2)n1 | ≤ 0.3 µM |
